# eIF4E-4G inh = eIF4E/eIF4G interaction inhibition in translation initiation. AID 782. actives 0.37% (n = 220,000). TR-FRET eIF4E-eIF4GI(517-606) binding, 2 h. inhibition, % at 21.7 µM. P63073+Q04637;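 active = inhibition above about 30%, limit read from the data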
# Mcl1 Bid PPI = Mcl-1/Bid interaction inhibition; actives 0.97% (n = 220,000); AID 1021; inhibition, % at 21.7 µM; TR-FRET Mcl-1/Bid-Dy647 peptide binding, 1536-well;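 active = compounds that cut the binding signal by more than half at the single screening dose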;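 note: His-tagged Mcl-1 with europium anti-His antibody binding Bid BH3 peptide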
# Pf gametocyte = inhibitors of late stage P. falciparum gametocyte viability | P. falciparum stage V gametocytes, ATP luminescence, 24 h | inhibition, % at 10.9 µM | actives 0.065% (n = 150,000) | AID 743093;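 active = inhibition above the mean plus 3 SD of compounds within the control limits, set per campaign, cut at about 38% in these data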
# 14-3-3 Bad PPI = disrupts binding of bovine 14-3-3 zeta to phospho-Bad peptide; AID 781; actives 0.71% (n = 220,000); inhibition, % at 21.7 µM; TR-FRET 14-3-3zeta/Dy647-pBad peptide displacement, 1 h; P63103;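 active = inhibition above about 70%, limit read from the data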
# Mcl-1 Bim block = inhibitors of Bim-Mcl-1 interaction, human; inhibition, % at 10 µM; Q07820; actives 0.1% (n = 190,000); Bead-based flow cytometry, Bim peptide-Mcl-1 binding; in the data active = inhibition above about 40%
# Mcl1-Noxa inh = disrupts binding of human Mcl-1 to Noxa peptide; Q07820; TR-FRET Mcl-1/Noxa peptide binding, 2 h; inhibition, % at 21.7 µM; actives 1.5% (n = 220,000); AID 1022;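 active = compounds that cut the protein-peptide binding signal by more than 50% relative to plate controls in a single-dose test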;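 note: His-tagged Mcl-1 with rhodamine Noxa BH3 peptide and terbium anti-His antibody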
# Hits are given with their value; . = inactive; / = no result shown; [ ] = dose if it differs, or a comment. A selection: hits, their analogues and other compounds. The true share with any hit is near 2.7%.
SMILES,eIF4E-4G inh,Mcl1 Bid PPI,Pf gametocyte,14-3-3 Bad PPI,Mcl-1 Bim block,Mcl1-Noxa inh
Cc1c(Cc2ccccc2)sc(/N=C/c2c(O)ccc3ccccc23)c1C(N)=O,.,53,/,.,.,.
Clc1nccc(N2CCN(c3ccccc3Cl)CC2)n1,/,/,.,/,/,/
CC(=O)N(C1=C(Cl)C(=O)c2ccccc2C1=O)C1CCCCC1,.,.,.,.,/,91
COc1ccc(Nc2ccc(S(=O)(=O)N3CCCCC3)cc2[N+](=O)[O-])cc1,.,.,.,85,.,.
CCOc1cc2c3c(c1)C(C)=CC(C)(C)N3C(=O)C2=O,.,.,.,.,.,.
COc1cccc(CNC(=O)CSCc2cnn(-c3ccccc3)c2-n2cccc2)c1OC,.,72,.,.,.,.
COc1ccccc1C(=O)Nc1ccc(N2CCCCC2)cc1,.,.,/,.,.,.
O=C(O)c1ccc(N/N=C/c2ccc(-c3cccc(Cl)c3)o2)cc1,.,.,.,.,/,.
Nc1cc(S(=O)(=O)Nc2ccc(Cl)cc2)ccc1N1CCOCC1,.,.,.,.,/,.
CCCC(c1nnnn1C(C)(C)CC)N1CCN(C2CCCC2)CC1 (configuration not stated),.,.,.,73,.,.
O=C1Nc2ccc([N+](=O)[O-])cc2C1(O)N1CCCCCC1 (configuration not stated),.,.,/,.,.,.
O=C(c1cccc(F)c1)N1CCC(N2CCOCC2)CC1,.,.,.,74,.,.
CCOc1ccc(/C=C/C2=Cc3c(sc(NC(=O)CSc4n[nH]c(N)n4)c3C#N)C(C)(C)C2)cc1,.,.,.,.,.,.
CN1C(=O)/C(=C/c2cn(CC(=O)NCc3ccco3)c3ccccc23)NC1=S,.,.,/,.,.,73
CC(NC(=O)c1ccco1)C(c1cccs1)N1CCOCC1 (configuration not stated),.,.,/,.,.,.
C/C=C\C=C/C(=O)Nc1cccc(C2=NOC3(C2)C[C@@H](C(N)=O)N(C(=O)c2ccc(Cl)cc2)C3)c1 (some centres not stated),.,.,.,.,/,.
CCN(CC)c1ccc(NC(=O)CCNC(=O)c2ccco2)cc1,.,.,.,.,.,79
CCc1ccc(OCC(=O)N/N=C(\C)c2ccc3c(c2)OCCO3)cc1,.,.,/,.,.,.
Cc1ccc(/C=N/n2c(-c3cccnc3)n[nH]c2=S)s1,.,.,.,.,.,51
O=C(COC(=O)Cc1ccc(F)cc1)NCc1ccco1,.,.,49,.,.,.
Cn1ccnc1SCC(=O)Nc1sccc1C#N,.,.,.,.,.,.
CCOC(=O)C1CCCCN1Cc1ccccc1C(F)(F)F (configuration not stated),.,.,.,80,.,.
Cc1[nH]c2ccccc2c1C(c1ccncc1)N1CCC(C)CC1 (configuration not stated),.,.,/,.,.,.
COC(=O)c1cccc(NC(=O)CCNC(=O)c2ccc([N+](=O)[O-])cc2)c1,.,.,.,.,.,.
O=C(Nc1ccc(Cl)cc1Cl)c1ccc(-c2ccccc2)cc1,.,.,.,.,.,70
SMILES,eIF4E-4G inh,Mcl1 Bid PPI,Pf gametocyte,14-3-3 Bad PPI,Mcl-1 Bim block,Mcl1-Noxa inh
COc1cc2c(cc1OC)CN(CC(=O)Nc1ccc(S(=O)(=O)N(C)C)cc1)CC2,.,.,.,.,.,.
COC(=O)C1=C(C)N(CCCC(=O)O)C(=O)NC1c1cc2c(cc1[N+](=O)[O-])OCO2 (configuration not stated),.,.,/,.,.,.
Cc1sc(NC(=O)CN2CCOCC2)c(C#N)c1C,.,.,.,.,/,.
O=C(CN1CCN(Cc2ccccc2Cl)CC1)N/N=C/c1ccccn1,.,.,.,.,/,69
N#C/C(=C\c1ccc(N2CCCCC2)c([N+](=O)[O-])c1)c1nn(-c2ccccc2)c(N)c1C#N,.,.,/,.,.,.
Fc1cc(F)c2nc(Nc3nc4cc5c(cc4s3)OCO5)sc2c1,.,91.0,.,94.9[fluorescence artefact?],.,98.8
COc1cccc(N=Nc2c(N)[nH]n3c(=O)cc(-c4ccccc4)nc23)c1,.,56,.,.,.,.
O=c1cc(-c2ccsc2)oc2ccc(-c3ccc4cc[nH]c4c3)cc12,/,/,.,/,/,/
CN(C)c1ccc(CNCCC2(O)CCOC(C)(C)C2)cc1 (configuration not stated),.,.,/,74.7,.,.
COc1ccc(/C=N/Nc2snc(SC)c2C#N)cc1OC,.,.,/,.,.,67
Cn1cnnc1SCC(=O)Nc1sc2c(c1C(N)=O)CCC2,.,.,/,.,.,99.8
Cc1cc(C)n(CCCNCC(O)c2ccccc2)n1 (configuration not stated),.,.,/,85,.,.
COC(=O)c1cc(Nc2cc(C)c3c(O)cccc3n2)cc(C(=O)OC)c1,.,.,.,.,/,56.2
CN1CCN(C(=O)CCNC(=O)Cn2ccc3ccccc3c2=O)CC1,.,.,.,.,.,.
Cc1onc(-c2ccccc2)c1C(=O)NC(=S)Nc1sc2c(c1C#N)CCCC2,.,.,.,.,.,.
O=C(COc1ccccc1[N+](=O)[O-])N/N=C/c1ccc(O)c([N+](=O)[O-])c1,.,.,.,.,.,.
O=C(NCc1cccnc1)C(=O)N/N=C/c1ccc([N+](=O)[O-])cc1,.,.,.,.,.,.
CC(C)C(c1nnnn1Cc1ccc(F)cc1)N1CCN(C2CCCC2)CC1 (configuration not stated),.,.,.,.,.,.
Cn1c(=O)c2c(nc(N/N=C/c3ccc(OC(=O)c4ccco4)cc3)n2Cc2ccc(F)cc2)n(C)c1=O,.,59,/,.,.,.
Cc1ccc(S(=O)(=O)NC2CC(C)(C)NC(C)(C)C2)c(C)c1C,/,/,.,/,/,/
CCn1c2ccccc2c2cc(/C=N/NC(=O)c3ccc(O)cc3)ccc21,.,.,.,.,.,.
O=C(CS(=O)CC(=O)N(c1ccccc1)C(C(=O)NC1CCCCC1)c1ccco1)Nc1ccc(F)cc1 (configuration not stated),.,.,/,.,.,.
O=C(NC(=S)Nc1ccc2oc(-c3ccncc3)nc2c1)c1ccccc1F,.,.,/,73.3,.,.
CNCc1ccccc1Sc1cccc(O)c1,.,.,/,.,.,.
Cc1ccc(/C=C2\C(=O)Nc3ccccc32)o1,.,.,.,.,.,62.3
SMILES,eIF4E-4G inh,Mcl1 Bid PPI,Pf gametocyte,14-3-3 Bad PPI,Mcl-1 Bim block,Mcl1-Noxa inh
COc1ccc(C2CC(c3ccccc3)Nc3nc(N)nn32)cc1 (configuration not stated),.,70.9,/,.,.,.
COc1cccc(-c2nc(Oc3cccc(C)c3C)c3ccccc3n2)c1O,.,52,.,.,.,.
COC/C=C/C1=CC2=CC(=O)C(C)(OC(=O)c3cnc4ccccc4n3)C(=O)C2=CN1Cc1ccc(OC)cc1 (configuration not stated),.,.,/,.,/,57
COc1ccc2oc(=O)c(-c3csc(Nc4ccc(O)cc4)n3)cc2c1,.,.,.,.,.,73
Cc1nn(-c2ncc(C(F)(F)F)cc2Cl)c(=O)n1-c1ccccc1F,.,.,.,.,.,.
CC(=O)c1cccc(NC(=O)N2CCCC(C(=O)c3cc(F)ccc3F)C2)c1 (configuration not stated),.,.,.,.,.,.

# Source: PubChem BioAssay
